HSP90 refold inh: inhibitors of HSP90 luciferase refolding in rabbit reticulocyte lysate | luciferase refolding luminescence, 3 h | inhibition, % at 5.6 µM | 290,000 compounds, 0.91% hits | AID 1789;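 active = inhibition above the screen-wide mean plus 3 SD, computed separately per campaign, cut at about 16% in these data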;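 note: 0% = DMSO wells and 100% = 60 µM geldanamycin wells; inhibitors lower the luminescence because luciferase stays unfolded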
HSF-1 act: increases HSF-1 driven luciferase reporter signal | 300,000 compounds, 1.7% hits | AID 504408 | NIH3T3-HGL HSF-1 luciferase reporter, MG132, 8 h; 100% = twice DMSO control signal | activation, % at 9 µM;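 active = mean replicate activation of at least 50% with a set share of replicates each reaching 50%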;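 note: 0% = median of the neutral control wells and 100% = twice that signal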
HSF1 inh: HSF1 inhibition. NIH3T3-HGL HSE-luciferase, MG132-induced, luminescence 8 h; stronger effect = lower value. activity change, negative = inhibition, % at 7.5 µM (by protocol). 300,000 compounds, 0.77% hits. AID 2098;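 active = more than half of replicate wells show activity change below -50%, luminescence cut by over half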;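 note: luciferase reports HSF-1 transcriptional activity via heat shock element; 0% = median of DMSO wells and -100% = zero luminescence signal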
TWEAK-Fn14 inh: blocks TWEAK-Fn14 interaction in a reporter cell assay; AID 1159606; inhibition, % at 10 µM; 360,000 compounds, 2% hits; TWEAK-stimulated Fn14 reporter cells, luciferase luminescence, 8 h; in the data active = inhibition above about 50%
LMP1 NFkB inh: Epstein-Barr LMP1 NF-kappaB reporter inhibition. LMP1-induced NF-kappaB luciferase reporter cells, luminescence. 350,000 compounds, 0.69% hits. inhibition, % at 12.5 µM. AID 504558; in the data active = inhibition above about 41%;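 note: 0% = neutral control wells and 100% = reference inhibitor control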
TROY NFkB inh: blocks TROY-dependent signaling in reporter cells; Q293 LMP1-TROYcd NF-kB luciferase reporter, 4 h; inhibition, % at 10 µM; 360,000 compounds, 0.98% hits; AID 1347056;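 active = compounds whose plate-normalised and pattern-corrected inhibition of the luciferase reporter signal at the single screening dose is 50% or more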
* marks the source's active call; other numbers are inactive results; . = no result given. Only some compounds are listed: those with a hit (about 4.7% of all), similar ones and a draw of the others.

SMILES	HSP90 refold inh	HSF-1 act	HSF1 inh	TWEAK-Fn14 inh	LMP1 NFkB inh	TROY NFkB inh
COc1ccc(Cc2c(-c3ccccc3)nc3ccc(Br)cn23)c(C)c1	.	.	.	-11	.	-40
CCCCc1c(O)c2ccccc2[nH]c1=O	-2	-9	-8	7	2	9
COc1ccc(-c2nc3ccccc3c(C(=O)Nc3ccc(S(=O)(=O)Nc4cc(C)on4)cc3)c2C)cc1	-2	-7	9	51*	50*	19
COc1ccc(C(=O)NNc2ccccc2)cc1	-4	4	-3	5	-15	-8
COc1ncc(-c2ccc(N3C(c4ccc([N+](=O)[O-])cc4)=Cc4ccccc4C3CC(C)=O)cc2)cn1 (stereo not given)	.	.	.	-17	.	-1
COc1ccc(NC(=O)c2sc(=O)n(Cc3cccc(C(F)(F)F)c3)c2C)cc1OC	.	.	.	-9	.	17
O=C(C1CC(=O)N(c2ccc3c(c2)OCCO3)C1)N1CCN(S(=O)(=O)c2ccccc2F)CC1 (stereo not given)	.	.	.	83*	10	49
COc1ccc(C(=O)OCC(=O)NCc2ccco2)cc1OC	2	6	4	-2	2	6
CCCc1nnc(NC(=O)C(=O)NCCN(CC)CC)s1	1	-13	-6	19	-2	54*
O=C(CSc1ncccn1)N(Cc1cccnc1)C(CCc1ccccc1)c1nc2ccccc2[nH]1 (stereo not given)	.	.	.	0	.	-9
CN(C(=O)c1ccco1)c1nc(-c2ccccc2)cs1	-3	76*	32	-11	-27	-22
O=C(Cc1ccccc1[N+](=O)[O-])NCC1(c2cccc3c2OCO3)OCCO1	.	2	2	-5	46*	-7
Cc1ccc(Cc2cnc(NC(=O)c3ccco3)s2)cc1	7	46	15	58*	-10	35
Oc1ccc(/C=N/NC(=S)Nc2cccnc2)c(O)c1O	4	-6	-1	50*	-3	-17
Nc1nnnn1/N=C/C(Br)=C/c1ccccc1	1	252*	188	75*	22	11
CN(C)CCCNc1nc2cc(-c3cnn(C)c3)sc2c(=O)n1C	.	.	.	-24	.	-26
CC(=O)Oc1ccc(C(=O)Nc2cccnc2)cc1	0	-4	-1	-29	85*	31
CN(C)CCNc1nc(Oc2ccccc2)c2sccc2n1	.	.	.	-21	.	-9
COc1cccc(/C=C/C(=O)OCC(=O)c2ccc(C)c(C)c2)c1OC	.	.	.	-21	2	6
O=C(O)c1ccc(N=Cc2c(O)ccc3ccccc23)cc1	4	-15	-10	20	-1	4
C=CCn1c(SCC(=O)N(C)C)nc2cc(C(=O)O)ccc2c1=O	-2	-9	-6	-22	-1	-8
COc1ccc(NC(=O)C2=CC(c3cccs3)=NS(=O)(=O)N2C)cc1	-2	-21	-18	-2	5	-9
O=C(CCNS(=O)(=O)c1ccccc1)OCc1nnc(-c2ccccc2)o1	.	9	10	1	-6	61*
O=C(Nc1ccc2c(c1)OCCO2)C(c1cc2ccccc2o1)N1CCC(Cc2ccccc2)CC1 (stereo not given)	.	.	.	90*	.	85*
COc1ccc(C(=O)Nc2ccc3oc(Cc4ccc(Cl)cc4)nc3c2)cc1OC	-2	9	12	52*	8	19
SMILES	HSP90 refold inh	HSF-1 act	HSF1 inh	TWEAK-Fn14 inh	LMP1 NFkB inh	TROY NFkB inh
O=c1[nH]c(CCl)nc2cc(-c3ccc(F)cc3)sc12	16	53*	17	1	18	-29
O=C(O)CN1C(=O)/C(=C\c2cn(-c3ccccc3)nc2-c2ccccc2)SC1=S	-3	6	-1	2	-2	-6
CCc1ccc2c(c1)[C@H]1OCC[C@H]1[C@@H](c1cccs1)N2	3	69*	45	-17	14	-63
Brc1ccc(-c2ncc(-c3ccccc3)cn2)cc1	-3	28	15	52*	-24	-9
CC(C)(C)c1ccc(Cn2c(=N)n(CC(O)c3ccco3)c3ccccc32)cc1 (stereo not given)	-3	56*	24	69*	-87	54*
CN(C)c1ncnc2c1ncn2[C@H]1CN(Cc2ccc(Cl)cc2)C[C@@H](CO)O1	.	.	.	3	.	1
Cc1ccc(C)c(N2CCN(C(=O)Nc3ccc4c(c3)N(C)C(=O)CS4)CC2)c1	-1	16	15	52*	13	40
Cc1nc(Nc2cccc(F)c2)c2oc3ccccc3c2n1	0	18	10	18	-6	-66
Cc1cc(Cl)ccc1C(O)c1ncc(-c2cccc(C(F)(F)F)c2)[nH]1 (stereo not given)	.	.	.	1	.	9
CN(c1cccnc1)c1ncnc2[nH]ncc12	-4	27	1	-10	4	-9
CN(Cc1ccccc1)C(=O)c1csc([C@@H]2O[C@H](CO)[C@@H](O)[C@H]2O)n1	.	.	.	-6	.	-3
OC(c1ccc(Cl)cc1)c1ncc(-c2cccc(F)c2)[nH]1 (stereo not given)	.	.	.	4	.	-14
CN1OC[C@@H]2CN[C@H](c3ccc(-c4cc5ccccc5o4)cc3)C[C@@H]21	.	.	.	106*	80*	90*
COc1ccc(C(C)=O)cc1CC1(C)C(=O)Nc2ccc(-c3ccccc3OC)cc21 (stereo not given)	.	.	.	0	.	11
O=C(N/N=C/c1cccs1)c1c[nH]c2ccccc12	3	19	24	-17	-8	-80
Cc1nc2c(OCc3cccc(Cl)c3)cccn2c1N(C)Cc1cccs1	.	.	.	-17	.	-24
CC1OC(CCc2cccc(Cl)c2)Cc2[nH]c(=S)[nH]c(=O)c21 (stereo not given)	.	.	.	11	.	15
Cc1cccc(-c2ccc3[nH]c4c(c3c2)CCN2C[C@@H]([C@H](C)OC(=O)Nc3ccccc3C)[C@@H](N(C)C(=O)Nc3ccccc3C)C[C@@H]42)c1	.	.	.	88*	-11	20
O=C(COc1ccc(Cl)cc1Cl)Nc1ccccc1F	.	4	0	55*	-38	-7
CCCCn1nnnc1C(c1ccccc1)N1CCN(C(=O)c2ccco2)CC1 (stereo not given)	.	.	.	-1	.	-5
CC(=NNC(=S)Nc1cccc(Cl)c1)c1ccccn1	.	.	.	-12	52*	17
COc1ccc(-c2cc(CCCC(=O)N3CCN(c4ccc(OC)cc4)CC3)no2)cc1	0	-12	-2	51*	9	24

Screening results from PubChem.
